According to PubChem BioAssay (NCATS):
Records with an inconclusive call do not appear. Activity calls are given as the source filed them. The call rests on the fitted dose curve; in most records, active means well fitted inhibition curve with a large enough effect; inconclusive means small, poorly fitted or top-dose-only effect; inactive means flat fitted curve, though single readings scatter.

Legend:
PAD = assay: qHTS profiling for inhibitors of Plasmodium falciparum proliferation (AID 504749);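 further: 0% = DMSO vehicle and full inhibition = artemisinin control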; settings: P. falciparum in erythrocytes, SYBR Green DNA, 72 h; series mostly up to 28.7 µM
How it was run: (§1)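 P. falciparum-infected erythrocytes (0.3% parasitemia, 2.5% hematocrit) incubated with compound 72 h at 37 C, 5% CO2. Parasite DNA detected by SYBR Green after lysis, overnight at room temperature; normalised to 0.29 uM artemisinin and DMSO.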

PC15 = assay: as above; settings: P. falciparum in erythrocytes, SYBR Green DNA, 72 h; series mostly up to 28.7 µM
How it was run: as §1

PC26 = assay: as above; settings: P. falciparum in erythrocytes, SYBR Green DNA, 72 h; series mostly up to 28.7 µM
How it was run: as §1

PC49 = assay: as above; settings: P. falciparum in erythrocytes, SYBR Green DNA, 72 h; series mostly up to 28.7 µM
How it was run: as §1

SC27B = assay: as above; settings: P. falciparum in erythrocytes, SYBR Green DNA, 72 h; series mostly up to 28.7 µM
How it was run: as §1

TAB109 = assay: as above; settings: P. falciparum in erythrocytes, SYBR Green DNA, 72 h; series mostly up to 28.7 µM
How it was run: as §1

TAB113 = assay: as above; settings: P. falciparum in erythrocytes, SYBR Green DNA, 72 h; series mostly up to 28.7 µM
How it was run: as §1

TAB165 = assay: as above; settings: P. falciparum in erythrocytes, SYBR Green DNA, 72 h; series mostly up to 28.7 µM
How it was run: as §1

W2 = assay: as above; settings: P. falciparum in erythrocytes, SYBR Green DNA, 72 h; series mostly up to 28.7 µM
How it was run: as §1

CRL-7250 = normal cell line; assay: Cytotoxic Profiling of Annotated Libraries Using Quantitative High-Throughput Screening (AID 1296008); settings: Five cell lines viability, CellTiter-Glo ATP luminescence, 48-72 h; active compounds read low; on max response: on the % scale 0 is the no-effect control and ±100 the full control effect
How it was run: (§2)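 Cells exposed to compounds for 48 or 72 hr at 37 degrees Celsius. Viability read as ATP-coupled luminescence with CellTiter-Glo after 10 min at room temperature.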

HEK293 = assay: as above; settings: Five cell lines viability, CellTiter-Glo ATP luminescence, 48-72 h; active compounds read low
How it was run: as §2

HaCat = assay: as above; settings: Five cell lines viability, CellTiter-Glo ATP luminescence, 48-72 h; active compounds read low
How it was run: as §2

KB-3-1 = assay: as above; settings: Five cell lines viability, CellTiter-Glo ATP luminescence, 48-72 h, active compounds read low
How it was run: as §2

NIH3T3 = assay: as above; settings: Five cell lines viability, CellTiter-Glo ATP luminescence, 48-72 h; active compounds read low
How it was run: as §2

MCC-13 = assay: qHTS assay to identify novel small-molecules to repurpose for Merkel cell carcinoma treatment (AID 1296009); settings: MCC and control cell lines, CellTiter-Glo viability, 72 h; series mostly up to 46 µM; further: on the % scale 0 is the no-effect control and ±100 the full control effect
How it was run: (§3)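 Cells were treated for 72 hr at 37 degree celsius with compounds in 8- or 11-point dose response. Viability was read by CellTiter-Glo luminescence, normalized to no-cell (cytotoxicity) and DMSO controls.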

MCC-26 = assay: as above; settings: MCC and control cell lines, CellTiter-Glo viability, 72 h; series mostly up to 46 µM
How it was run: as §3

MKL-1 = assay: as above; settings: MCC and control cell lines, CellTiter-Glo viability, 72 h; series mostly up to 46 µM
How it was run: as §3

MKL-2 = assay: as above; settings: MCC and control cell lines, CellTiter-Glo viability, 72 h; series mostly up to 46 µM
How it was run: as §3
Further: nearly all actives have a fitted effect of over 60% in size.

CCOc1ccc(C(=O)OCCN(CC)CC)cc1
inactive: Potency (PAD) | Potency (PC15) | Potency (PC26) | Potency (PC49) | Potency (SC27B) | Potency (TAB109) | Potency (TAB113) | Potency (TAB165) | Potency (W2) | max response (CRL-7250) -0.597% | max response (HEK293) 1.58% | max response (HaCat) -25.1% | max response (KB-3-1) -3.59% | max response (NIH3T3) -1.32% | outcome (MCC-13) | outcome (MCC-26) | outcome (MKL-1) | outcome (MKL-2)

CC(=O)N(CC(O)CN(C(C)=O)c1c(I)c(C(=O)NCC(O)CO)c(I)c(C(=O)NCC(O)CO)c1I)c1c(I)c(C(=O)NCC(O)CO)c(I)c(C(=O)NCC(O)CO)c1I (centres undefined)
inactive: max response (CRL-7250) -0.159% | max response (HEK293) -0.57% | max response (HaCat) -14.3% | max response (KB-3-1) 0.0705% | outcome (NIH3T3) | outcome (MCC-13) | outcome (MCC-26) | outcome (MKL-1) | outcome (MKL-2)

CCCCCCCCCCCCCCCCCCO
inactive: Potency (PAD) | Potency (PC15) | Potency (PC26) | Potency (PC49) | Potency (SC27B) | Potency (TAB109) | Potency (TAB113) | Potency (TAB165) | Potency (W2) | max response (CRL-7250) 0.886% | max response (HEK293) -5.18% | max response (HaCat) -4.21% | max response (KB-3-1) 12.1% | outcome (NIH3T3) | outcome (MCC-13) | outcome (MCC-26) | outcome (MKL-1) | outcome (MKL-2)

CC(C)CCCC(C)CCCC(C)CCCCC(C)CCCC(C)CCCC(C)C (centres undefined)
inactive: Potency (PAD) | Potency (PC15) | Potency (PC26) | Potency (PC49) | Potency (SC27B) | Potency (TAB109) | Potency (TAB113) | Potency (TAB165) | Potency (W2) | outcome (CRL-7250) | max response (HEK293) -6.17% | max response (HaCat) -19.8% | max response (KB-3-1) 12.8% | max response (NIH3T3) -1.47% | outcome (MCC-13) | outcome (MCC-26) | outcome (MKL-1) | outcome (MKL-2)

CCCCC1(COC(=O)CCC(=O)O)C(=O)N(c2ccccc2)N(c2ccccc2)C1=O
inactive: Potency (PAD) | Potency (PC15) | Potency (PC26) | Potency (PC49) | Potency (SC27B) | Potency (TAB109) | Potency (TAB113) | Potency (TAB165) | Potency (W2) | outcome (CRL-7250) | max response (HEK293) -6.41% | max response (HaCat) -4.26% | max response (KB-3-1) 2.02% | outcome (NIH3T3) | outcome (MCC-13) | outcome (MCC-26) | outcome (MKL-1) | outcome (MKL-2)

Cc1cc(=O)[nH]c(=S)[nH]1
inactive: Potency (PAD) | Potency (PC15) | Potency (PC26) | Potency (PC49) | Potency (SC27B) | Potency (TAB109) | Potency (TAB113) | Potency (TAB165) | Potency (W2) | max response (CRL-7250) 1.13% | max response (HEK293) -1.11% | max response (HaCat) -13.5% | max response (KB-3-1) -0.427% | outcome (NIH3T3) | outcome (MCC-13) | outcome (MCC-26) | outcome (MKL-1) | outcome (MKL-2)

CCN(CC)CCc1nc(-c2ccccc2)no1
inactive: Potency (PAD) | Potency (PC15) | Potency (PC26) | Potency (PC49) | Potency (SC27B) | Potency (TAB109) | Potency (TAB113) | Potency (TAB165) | Potency (W2) | max response (CRL-7250) 3.52% | max response (HEK293) -5.93% | max response (HaCat) 4.68% | max response (KB-3-1) 7.98% | max response (NIH3T3) 1.98% | outcome (MCC-13) | outcome (MCC-26) | outcome (MKL-1) | outcome (MKL-2)

O=C(O)c1ccc(OCCCOc2ccc(C(=O)O)cc2)cc1
inactive: Potency (PAD) | Potency (PC15) | Potency (PC26) | Potency (PC49) | Potency (SC27B) | Potency (TAB109) | Potency (TAB113) | Potency (TAB165) | Potency (W2) | max response (CRL-7250) -0.605% | max response (HEK293) -0.863% | max response (HaCat) -3.27% | max response (KB-3-1) 3.43% | max response (NIH3T3) 2.41% | outcome (MCC-13) | outcome (MCC-26) | outcome (MKL-1) | outcome (MKL-2)

O=C(O)/C=C/c1ccc(Cn2ccnc2)cc1
inactive: max response (CRL-7250) -1.04% | max response (HEK293) -1.65% | max response (HaCat) 4.76% | max response (KB-3-1) 2.2% | outcome (NIH3T3) | outcome (MCC-13) | outcome (MCC-26) | outcome (MKL-1) | outcome (MKL-2)

Nc1ccc(C(=O)Oc2ccccc2)c(O)c1
inactive: Potency (PAD) | Potency (PC15) | Potency (PC26) | Potency (PC49) | Potency (SC27B) | Potency (TAB109) | Potency (TAB113) | Potency (TAB165) | Potency (W2) | max response (CRL-7250) 2.06% | max response (HEK293) 0.228% | max response (HaCat) -1.24% | max response (KB-3-1) -4.49% | outcome (NIH3T3) | outcome (MCC-13) | outcome (MCC-26) | outcome (MKL-1) | outcome (MKL-2)

CC1(C)[C@@H](OC(=O)CCC(=O)O)CC[C@]2(C)[C@H]3C(=O)C=C4[C@@H]5C[C@@](C)(C(=O)O)CC[C@]5(C)CC[C@@]4(C)[C@]3(C)CC[C@@H]12
inactive: max response (CRL-7250) -5.85% | max response (HEK293) -0.807% | max response (HaCat) 2.22% | max response (KB-3-1) -3.96% | outcome (NIH3T3) | outcome (MCC-13) | outcome (MKL-1) | outcome (MKL-2)

O=C(CCBr)N1CCN(C(=O)CCBr)CC1
inactive: Potency (PAD) | Potency (PC15) | Potency (PC26) | Potency (PC49) | Potency (SC27B) | Potency (TAB109) | Potency (TAB113) | Potency (TAB165) | Potency (W2) | max response (CRL-7250) -5.81% | max response (HEK293) 0.232% | max response (HaCat) -10.3% | max response (KB-3-1) -5.88% | outcome (NIH3T3) | outcome (MCC-13) | outcome (MCC-26) | outcome (MKL-1) | outcome (MKL-2)

CC(C)CCOC(=O)c1ccc(N(C)C)cc1
inactive: Potency (PAD) | Potency (PC15) | Potency (PC26) | Potency (PC49) | Potency (SC27B) | Potency (TAB109) | Potency (TAB113) | Potency (TAB165) | Potency (W2) | max response (CRL-7250) -21% | max response (HEK293) -23.8% | max response (HaCat) -5.98% | max response (KB-3-1) 11.7% | max response (NIH3T3) -25.1% | outcome (MCC-13) | outcome (MCC-26) | outcome (MKL-1) | outcome (MKL-2)

Cc1cc(C)nc(NS(=O)(=O)c2ccc(N)cc2)n1
inactive: Potency (PAD) | Potency (PC15) | Potency (PC26) | Potency (PC49) | Potency (SC27B) | Potency (TAB109) | Potency (TAB113) | Potency (TAB165) | Potency (W2) | max response (CRL-7250) -8.07% | max response (HEK293) 3.16% | max response (HaCat) 3.39% | max response (KB-3-1) -0.934% | outcome (NIH3T3) | outcome (MCC-13) | outcome (MCC-26) | outcome (MKL-1) | outcome (MKL-2)
